HT1080-NT tox = kills 2HG-producing HT-1080-NT fibrosarcoma cells | HT-1080-NT fibrosarcoma viability, CellTiter-Glo ATP luminescence, 48 h | Potency, µM (titrated, usually from 46.1 µM), inactives show top-dose activity, negative = less viability, actives largely listed as cytotoxic | hit rate 1.6% among 360,000;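 also: NT is the 2HG producing partner of a matched IDH1 knockdown line; 0% = DMSO-treated cells and -100% = media-only wells without cells; nearly all actives have a fitted effect of over 55% in size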
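Luminescent CellTiter-Glo readout after 48 hours of compound exposure at 37 degrees C defined viability of HT-1080-NT cells. Activity was normalized to DMSO wells and cell-free media wells; concentration-response curves were fitted and assigned curve classes.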
HT1080 IDH1KD tx = toxicity to HT-1080 IDH1 knockdown cells (counter line) | HT-1080 IDH1 knockdown viability, ATP luminescence, 48 h | Potency, µM (top dose mostly 46.1 µM), for inactives: top-dose activity, negative = toxicity, most hits filed as cytotoxic | hit rate 2% among 360,000 | AID 686971;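 also: 0% = DMSO wells and -100% = cell-free medium wells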
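Knockdown cells (IDH1KD HT-1080) received compounds 2 h after plating at 750 cells/well and were kept 48 h at 37 °C in 5% FBS RPMI. A CellTiter-Glo luminescence read gave % activity for curve fitting.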
SW480 rereplic = inducers of DNA re-replication in SW480 colon cancer cells; Potency, µM (top dose mostly 46.1 µM), for inactives: top-dose re-replication activation, actives largely listed as activators; SW480 DNA re-replication, Hoechst DNA content imaging, 48 h; hit rate 1.8% among 340,000; AID 624297; also: % of control where 0% means no effect; nearly all actives have a fitted effect of over 55% in size
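Cells (250 per well) received 23 nL compound or DMSO by pin tool and were kept 48 hr at 37 C, 5% CO2. Nuclei were then stained with Hoechst for 40 min and scanned for DNA content.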
KB-V1 MDR tox = kills drug-selected multidrug resistant KB-V1 cells | KB-V1 MDR cells viability, CellTiter-Glo, 72 h | Potency, µM (series often up to 46.1 µM), usual class: cytotoxic | hit rate 3.4% among 400,000 | AID 1347076; also: % is scaled to controls: 0 for no effect and ±100 for the full control effect; nearly all actives have a fitted effect of over 60% in size
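Potencies derive from concentration-effect curves fitted to normalized luminescence (CellTiter-Glo) of KB-V1 cells treated for 72 h at 37 degrees C in phenol-red-free DMEM containing 10% FBS.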
KB-3-1 cytotox = KB-3-1 parental cell cytotoxicity; KB-3-1 viability, CellTiter-Glo ATP luminescence, 72 h; Potency, µM (series often up to 46.1 µM), actives largely listed as cytotoxic; hit rate 1.4% among 400,000; AID 1347075; also: % is scaled to controls: 0 for no effect and ±100 for the full control effect; nearly all actives have a fitted effect of over 60% in size
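KB-3-1 cells, DMEM (no phenol red) + 10% FBS; compound by pin transfer, 72 h, 37 °C. Readout: CellTiter-Glo luminescence after 10 min. Data normalized, curve-fitted.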
MCF10A rereplic = DNA re-replication induction in MCF 10a cells; MCF 10A DNA re-replication, Hoechst nuclear intensity, 48 h; Potency, µM (titrated, usually from 46.1 µM), without a hit: top-dose activity, positive = re-replication, hits mostly activators; hit rate 2.9% among 350,000; AID 624296; also: % of control where 0% means no effect; nearly all actives have a fitted effect of over 50% in size
Active calls of the source: *; i = inactive; u = inconclusive; x = not tested or not shown; ! = a repeat was not active; [ ] = remark or other dose. In the library only some 7.9% were active in any assay of this set; here they are far more common. Calls follow the shape of the dose curve; as a rule, active = well fitted curve in the direction sought with a large enough effect; inconclusive = small, poorly fitted or top-dose-only effect, or another doubt; inactive = no such curve, though single readings can be large; an effect the other way counts as inactive or inconclusive. Potency is read from the fitted curve at half-maximal effect.

SMILES | HT1080-NT tox | HT1080 IDH1KD tx | SW480 rereplic | KB-V1 MDR tox | KB-3-1 cytotox | MCF10A rereplic
COc1cc(-c2cnc3c(NC=O)cc(-c4cccnc4)cn23)cc(OC)c1OC | u | u | x | 13µM* | 10µM* | x
Cc1cccc(NC(=O)c2cc(=O)c3ccccc3o2)n1 | -1% | 8% | 2.9µM* | i | i | 91%[0.0737 µM]
COc1ccc2nc(SCC(=O)NC3CCCc4ccccc43)[nH]c2c1 (configuration not stated) | -2% | -15% | -2% | 18µM* | u | -1%
CC(=O)C(C(C)=O)c1c(Cl)c(O)c(O)c2c(C(=O)c3ccccc3)coc12 | u | 12µM* | 0%[9.22 µM] | u | 13µM* | u
COc1ccc(NC(=O)Cc2ccccc2)cn1 | 9% | -3% | 1% | i | i | 1%
Cc1nc(S(=O)(=O)c2ccc(Cl)cc2)nc2c1CCC2 | -1% | 0% | 10% | 15µM* | i | 9%
CCCCn1c(SCC(=O)Nc2sc3c(c2C(N)=O)CCC3)nnc1-c1ccccc1 | -15% | -28% | 0% | i | i | 7%
CC(=C/c1ccccc1)/C=N/NC(=O)c1ccc2nc[nH]c2c1 | 10% | 14% | -1% | i | i | u
O=C(CC1C(=O)Nc2ccccc2N1CC(=O)N1CCCC1)Nc1ccc(Br)cc1 (configuration not stated) | -6% | -3% | u | i | i | u
COc1cnc(-c2ccccc2)nc1Oc1ccc(C(C)(C)C)cc1 | -6% | -11% | 8% | i | i | u
NC(N)=N/N=C/c1cccc(Cl)c1Cl | 23µM* | 21µM* | u | u | u | -3%
CC1(c2nc3ccccc3[nH]2)CCC(=O)N1Cc1cccs1 (configuration not stated) | 15% | 17% | x | i | i | x
Cc1cc(C)c2nc(N3CCC(C(=O)NCCCN4CCCCC4)CC3)sc2c1 | 23µM* | 18µM* | 15% | u | u | u
COc1ccc2c(=O)c(-c3ccccc3C)c(C)oc2c1 | -4% | -6% | -7% | i | i | -10%
CCC(=O)NC(c1ccc(OC)cc1)c1cc(Cl)c2cccnc2c1O (configuration not stated) | -26% | u | 0.52µM* | i | u | 11%
COc1ccc(N2CCC(CNC(=O)Nc3cccc(OC)c3)C2)cc1 (configuration not stated) | -25% | -30% | 12% | 21µM* | i | u
COc1ccc(CNC(=O)c2[nH]c(C(F)(F)F)nc2-c2ccccc2)cc1 | -26% | -19% | x | i | i | x
COc1ccc([N+](=O)[O-])c(S(=O)(=O)c2ccccc2)n1 | 21µM* | 13µM* | u | 23µM* | u | 24%
CCC(=O)Nc1cccc(C(=O)/C=C/c2cc(Br)ccc2OC)c1 | 8.2µM* | 8.2µM* | 3.7µM* | 18µM* | i | 2.9µM*
CCc1nc2ccc(C(=O)N(C)CCN(C)C)cn2c1N(C)Cc1cc2ccccc2s1 | 16µM* | u | x | i | i | x
Cc1noc(C)c1CSCC(=O)Nc1cccc(C(F)(F)F)c1 | 7% | 0% | -6% | x | x | 18µM*
O=[N+]([O-])c1ccc2nc(NN=Cc3ccc(O)cc3)sc2c1 | u | 29µM* | 21µM* | u | i | 9.2µM*
O=C1OCC2=C1C(c1ccc(F)cc1)c1cc3c(cc1N2)OCO3 (configuration not stated) | 0.18µM* | 0.12µM* | 0.16µM* | 0.15µM* | 0.037µM* | u
Nc1c(Cl)c(Cl)nc(C(=O)OCC(=O)NCc2ccccc2)c1Cl | 16% | 0% | -4% | i | i | 0%
CC1Cc2ccccc2N1c1ncnc2nc[nH]c12 (configuration not stated) | 1% | 2% | -11% | i | 9.2µM* | 24%
SMILES | HT1080-NT tox | HT1080 IDH1KD tx | SW480 rereplic | KB-V1 MDR tox | KB-3-1 cytotox | MCF10A rereplic
O=C(Nc1nc(-c2ccccn2)cs1)c1ccc(-c2ccccc2F)o1 | u | u | u | i | u | 21µM*
O=[N+]([O-])c1ccc(Sc2cccc[n+]2[O-])c2nonc12 | 0.15µM* | 0.58µM* | u | u | u | u
CCOC(=O)C1C(=O)OC(C)(C)C1C(C)C(=O)c1ccccc1 (configuration not stated) | 3% | 15% | -9% | i | i | -189%[0.0737 µM]
O=[N+]([O-])c1cccc(C=NN=C2c3ccccc3-c3ccccc32)c1 | -2% | 14% | -2% | 21µM* | i | 7%
COc1ccc(-c2cc(-c3ccccc3)nc3c2COc2ccccc2-3)cc1 | x | x | x | i | i | x
O=C(Nc1ccc(N2CCN(C(=O)c3ccccc3)CC2)c(Cl)c1)c1ccco1 | -20% | u | -1% | u | u | u
CC1(c2ccccc2)CC(C)(C)N(C(=O)CSc2nnc(N)s2)c2ccccc21 (configuration not stated) | -16% | -11% | u | 16µM* | i | u
COc1ccccc1NC(=O)N(Cc1ccco1)Cc1cc2ccc(C)c(C)c2[nH]c1=O | 3.7µM* | 2.6µM* | 18µM* | 5.8µM* | 5.8µM* | 7.3µM*
CCOc1ccccc1C1NC(=O)c2ccccc2O1 (configuration not stated) | 12% | 13% | -11%[9.22 µM] | i | i | -4%
CC(C)(C)OC(=O)N1CCC(c2c(C(=O)N3CCN(C(=O)c4ccco4)CC3)cnn2-c2cccc(Cl)c2)CC1 | 11% | 6% | -41% | i | i | 1%
OCCNc1nc(-c2ccccc2)c2cc(Cl)ccc2n1 | u | u | u | u | i | 21µM*
CC(C)(C)OC(=O)N[C@@H](Cc1ccccc1)c1nnc(SCC(=O)O)o1 | -1% | 1% | -3% | i | i | 18%
CN1C/C(=C\c2ccc(N3CCOCC3)cc2)C(=O)/C(=C/c2ccc(N3CCOCC3)cc2)C1 | u | u | u | 21µM* | u | 18µM*
Cc1oc2c(cc(NS(=O)(=O)c3ccc(Cl)cc3)c3ccccc32)c1C(=O)OCc1ccccc1 | x | x | x | i | i | x
CNc1nc(C)c(C(=O)OCc2ccccc2)s1 | 3% | 0% | 1% | 21µM* | i | u
Fc1ccccc1-c1nc(NCc2ccco2)c2ccccc2n1 | -10% | -9% | -1% | i | i | -2%
Cc1c(/C=N/NC(N)=O)c2ccccn2c1C(=O)c1ccc(F)cc1 | -15% | -28% | -4% | 18µM* | i | 19%
O=C1CCc2cc(S(=O)(=O)N3CCCC3C(=O)N3CCN(c4ccccc4)CC3)ccc2N1 (configuration not stated) | -1% | 1% | -11% | i | i | 2%

Assay outcomes (PubChem BioAssay)
